# This is part of a sample that, as a whole, favours compounds with a hit. Of some 83,000 tested, about 20% had one in any assay.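 Interpretation: 100, growth as untreated; towards 0, rising growth inhibition; 0, no net growth; 0 to -100, cell death. Compounds scoring below 10 were considered active.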 Active and inactive are the calls of the source.
# System: HOP-92 NSCLC
# Assay: NCI-60 one-dose screen, 48 h (100 = growth as untreated, 0 = no growth, -100 = all killed)
# Conditions: 10 µM unless noted
# Experimental: Growth inhibition of the HOP-92 human Non-Small Cell Lung tumor cell line is measured as a screen for anti-cancer activity. Cells are grown in 96 well plates and exposed to the test compound for 48 hours. Compounds are tested at a single concentration, which is 10^-5 M for most compounds. The reported endpoint is percent growth (GI% or GIPRCNT), where numbers from 0 - 100% represent growth inhibition, and numbers from -100% - 0 represent cell death. For example, a value of 40 represents 60% growth inhibition. A value of 0 means no net growth occurred over the course of the experiment. A value of -40 indicates 40% of cells at the beginning of the experiment died by the end of the experiment. A value of -100 means all cells are dead at the end of the experiment.
# NCI-60 Human Tumor Cell Lines Screen was performed using the standard one-dose NCI protocol, which is described in more detail at https://dtp.cancer.gov/discovery_development/nci-60/default.htm.
# Compounds with GIPRCNT values below 10 were considered active. Activity score was based on GIPRCNT using the following formula: […]
# Score is 0 for GIPRCNT values of 100 or above, 50 for GIPRCNT values of 0, and 100 for GIPRCNT values of -100.
row,SMILES,growth
1,Nc1c(C(=O)Nc2cccc(Cl)c2)sc2ncc(Cl)cc12,91.9% (inactive)
2,N#CCCCCCn1c2ccccc2c2c3c(c4c5ccccc5n(CCCCCC#N)c4c21)C(=O)N(O)C3=O,87.4% (inactive)
3,O=Cc1nc2ccccc2[nH]1,86.1% (inactive)
4,Cc1nn2c(-c3nc4cc(Cl)c(Cl)cc4[nH]3)c(-c3ccc(F)cc3)nc2s1,-7.53% (active)
5,Cc1nn(-c2ccc(Cl)cc2)c(=O)n1CCn1cnc2ccccc21,101% (inactive)
6,COc1cccc(-c2nn(-c3ccccc3)cc2-c2ccnc(NCCCNS(=O)(=O)c3ccc(Cl)cc3)c2)c1,25.1% (inactive)
7,O=c1[nH]ncc(Br)c1Br,62.3% (inactive)
8,C=C(C)[C@@H]1CC[C@]2(C)[C@H](CC=C3[C@@H]4CC(C)(C)CC[C@]4(C=O)CC[C@]32C)[C@@]1(C)CCCN,62% (inactive)
9,C=C1C(=O)O[C@H]2[C@H]1CC/C(COC(=O)N[C@H](Cc1c[nH]c3ccccc13)C(=O)OC)=C\CC[C@@]1(C)O[C@@H]21,3.25% (active)
10,CN1CCN(CCOc2ccc(-c3cnc4c(-c5cccc(F)c5)cnn4c3)cc2)CC1,24.8% (inactive)
11,CC1(C)C(=O)/C(=C\c2cccnc2)C[C@]2(C)[C@H]3CC[C@@H]4[C@@H](C(=O)/C=C/c5ccncc5)CC[C@@]4(C)[C@]3(C)CC[C@@H]12,16.1% (inactive)
12,Cc1cccc2c1NC(=O)[C@@]21[C@H](C(=O)c2ccccc2)[C@]2(C(=O)Nc3ccccc32)[C@H]2CCCN21,-25.2% [100 µM] (active)
13,COc1cccc(NC(=O)c2sc3nc4c(cc3c2N)C(=O)CCC4)c1,57.3% (inactive)
14,N#CCCCCCn1c2ccccc2c2c3[nH]c(=O)[nH]c(=O)c3c3c4ccccc4n(CCCCCC#N)c3c21,19.2% (inactive)
15,O=C(CCCCCn1c2ccccc2c2c3c(c4c5ccccc5[nH]c4c21)C(=O)N(O)C3=O)N1CCOCC1,89.8% (inactive)
16,C=CC(=O)N[C@H](Cc1ccc(-c2cc(Cl)cc(Cl)c2)cc1)[C@H](O)[C@@H](O)C(=O)O,84.4% (inactive)
17,C=C(C)[C@@H]1CC[C@]2(C(=O)NNC(=O)c3cccnc3)CC[C@]3(C)[C@H](CC[C@@H]4[C@@]5(C)CCCNC(C)(C)[C@@H]5CC[C@]43C)[C@@H]12,50.5% (inactive)
18,Cn1c(/C(C#N)=C/c2ccc3ccccc3c2)cc2ccccc21,64.8% (inactive)
19,O=C(O)c1cccc2c1Cc1cc([N+](=O)[O-])ccc1-2,82% (inactive)
20,O=S(=O)(NCCNc1cc(-c2cn(-c3ccccc3)nc2-c2cccc(O)c2)ccn1)c1ccc(Br)cc1,33.3% (inactive)

row,SMILES,growth
1,COC(=O)[C@]12CC[C@@H](C)[C@H](C)[C@@H]1C1=CC[C@@H]3[C@@]4(C)C[C@@H](O)OC[C@](C)(C=O)C4C(=O)C[C@@]3(C)[C@]1(C)CC2 (stereo not given in full),-28.6% (active)
2,CC(C)(C)c1nc(-c2ccc(O)c(O)c2)cs1,61.3% (inactive)
3,O=C(N/N=C\c1ccccc1O)C1CC1,90.8% (inactive)
4,CC(=O)OC(C)COc1ccc(-c2ccccc2)cc1 (stereo not given),89.9% (inactive)
5,COC(c1ccccc1)(c1ccccc1)c1ccccc1,147% (inactive)
6,Cc1ccc(-c2nn(Cc3cn(-c4cc(C)nc5ccccc45)nn3)c3ncnc(N)c23)cc1,-0.284% (active)
7,COc1ccc2c(c1)c(-c1nc(-c3c[nH]c4ncccc34)cs1)cn2CCN,29% (inactive)
8,O=C1C(Cl)=C(Nc2ccc(S(=O)(=O)c3ccc(NC4=C(Cl)C(=O)c5ccccc5C4=O)cc3)cc2)C(=O)c2ccccc21,-26.2% (active)
9,COc1cc2ncnc(Nc3ccc(OCc4cccc(F)c4)c(Cl)c3)c2cc1NC(=O)C1CCCC1,76.4% (inactive)
10,O=C1CNCCN1,105% (inactive)
11,COc1ccc(OCC(CO)N2CCN(c3ccccc3)CC2)cc1 (stereo not given),81.2% (inactive)
12,O=[N+]([O-])c1cccc(/C=N\Nc2ccccc2)c1,66% (inactive)
13,C=C1C(=O)O[C@H]2[C@H]1CC/C(COC(=O)NCc1cc3ccccc3[nH]1)=C\CC[C@@]1(C)O[C@@H]21,-14.3% (active)
14,CC(=O)O[C@H]1CC[C@]2(C)[C@H]3CC=C4[C@@H]5[C@H](C)[C@@H](C)CC[C@]5(C(=O)NCCNCCNCCN)CC[C@@]4(C)[C@]3(C)CC[C@H]2C1(C)C,55% (inactive)
15,O=C1CN(c2ccccc2)C(=O)C1C(=O)Nc1ccc(Cl)c(Cl)c1 (stereo not given),10.6% [100 µM] (inactive)
16,C/C(=N\Nc1cc(C)c2cc(C)ccc2n1)c1ccccn1,-11% (active)
17,COC(=O)c1cc(=O)nc(N/N=C/c2ccc(C)cc2)s1,66.4% (inactive)
18,CCN1CCN(C(=O)[C@@]2(C)CC[C@]3(C)CC[C@]4(C)C(=CC(=O)[C@@H]5[C@@]6(C)CC[C@H](OCCC#N)C(C)(C)[C@@H]6CC[C@]54C)[C@@H]3C2)CC1,70.8% (inactive)
19,Cc1cc2nc3c4cc(Cl)ccc4n(CCN(C)C)c3nc2cc1C,25.8% (inactive)
20,O=C(c1ccccc1)C(CN1CCOCC1)c1ccccc1 (stereo not given),40.5% (inactive)
